Structures are written as SMILES. The source made the active and inactive calls. Unless noted, no rule for the calls is given here.

System in one experiment: not listed separately
Put plainly: HepG2 cytotoxicity, primary screen, cytotoxicity control for P. falciparum antimalarial project, cell-based, ATP luminescence (AID 2303;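 active = inhibition above 50%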;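 also: 0% = DMSO wells and 100% = digitonin-killed cells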). Particulars: HepG2 viability, 24-48 h, at 10 µM, active compounds read high.
For `COc1ccc2ncc(F)c([C@H](O)CN3CCC(NCc4cc5c(cn4)OCCO5)CC3)c2c1`, the inhibition was 5% (inactive).
The same measure, in the same setting: the result for `C[C@@H]1CN(c2cnn(C/C=C/c3ccc(NC(=O)c4ccc5nonc5c4)cc3)c(=O)c2Cl)C[C@H](C)N1` reads 71% (active).
Regarding `Cc1cccc2[nH]c(-c3ccc(-c4cccc(CNCc5cccc(N)c5)c4)cc3)nc12`, the inhibition was 0% (inactive).
The same measure, in the same setting: the result for `CN(C)CC(=O)Nc1ccc(Nc2nccc(NCC(O)c3ccccc3)n2)cc1` (stereo unspecified) reads -2% (inactive); that for `S=C(NN=Cc1ccccn1)Nc1ccc(Cl)c(Cl)c1`, 40% (inactive).
Same read-out and setting: the result for `O=C(n1c(-c2cc3ccccc3n2C(=O)C(F)(F)F)cc2ccccc21)C(F)(F)F` reads 30% (inactive); that for `N#Cc1ccc(NC(=O)Nc2ccc3c(c2)CCN(C2CCC2)CC3)cc1`, 6% (inactive); that for `c1csc(-c2ccc3c(c2)CC(NCc2c[nH]c4cnccc24)C3)c1` (stereo unspecified), 9% (inactive).
On the same count and under the same terms, the result for `CCOc1ccc(-c2nonc2NC(=O)c2ccc(OC(C)C)cc2)cc1OCC` reads 13% (inactive); that for `O=C(Nc1ccc(Cl)cc1)Nc1ccc2nonc2c1`, -25% (inactive); that for `CC(=O)c1ccc(NC(=O)C2c3ccccc3C(=O)N(CC(C)C)C2c2cccs2)cc1` (stereo unspecified), 13% (inactive).
Take `CC(C)(C)c1ccc(CN2CCC(CNC(=O)c3cc(-c4cccc(F)c4)cs3)C2)cc1` (stereo unspecified): the inhibition is 32% (inactive).
Same read-out and setting: the result for `CCCNC(=O)C1CCN(C(c2ccccc2)c2ccc(Cl)c(Cl)c2)CC1` (stereo unspecified) reads 15% (inactive); that for `Cc1cccc2[nH]c(-c3ccc(-c4ccc(CNCC5CCCO5)cc4)s3)nc12` (stereo unspecified), 11% (inactive); that for `CN1CCN(c2cccc(-c3nnc(-c4ccc(OCC(=O)NCc5ccc(C(F)(F)F)cc5)c([N+](=O)[O-])c4)o3)c2)CC1`, 35% (inactive).
The same measure, in the same setting: the result for `COc1ccc(NC(=O)[C@H](CC(C)C)Nc2ccnc(Nc3ccccc3)n2)cc1` reads -7% (inactive).
For `CCCCN(C)CC#Cc1ccc(-c2ccc3[nH]c(C)c(Br)c(=O)c3c2)cn1`, the inhibition was 3% (inactive).
The same measure, in the same setting: the result for `Clc1ccc(-n2cnc3c(Nc4ccc(Oc5ccccc5)cc4)ncnc32)cc1Cl` reads 4% (inactive).
Take `CCCCNc1nc(NCCCC)c2c(C)c(Cc3ccccc3)c(NCCCC)nc2n1`: the inhibition was 69% (active).
Still for that read-out and setting: the result for `O=c1cc(NCCCNCc2cc(C(F)(F)F)ccc2F)[nH]c2ccccc12` reads 0% (inactive).
Take `COc1ccc(NC(=O)[C@H](Cc2ccccc2)Nc2cc(C)nc(NCCc3ccc(F)cc3)n2)cc1`: the inhibition was 17% (inactive).
Same read-out and setting: the result for `O=C(NCCN1CCCC1)c1ccc(-c2ccc(-c3nc4ccc(C(F)(F)F)cc4[nH]3)s2)cc1` reads 31% (inactive); that for `COc1ccc2sc(CNCCCNc3cc(=O)c4ccccc4[nH]3)c(Cl)c2c1`, 1% (inactive).
Turning to `CCc1cn2c3c(cc(C(=O)N[C@@H](Cc4ccccc4)[C@H](O)CNCc4ccccc4)cc13)N(C)S(=O)(=O)CC2`, the inhibition was 3% (inactive).
On the same count and under the same terms, the result for `CS(=O)(=O)N(c1ccc(F)cc1)c1cc(C(=O)N[C@@H](Cc2ccccc2)[C@H](O)CNCc2cccc(C(F)(F)F)c2)cc(N2CCCC2=O)c1` reads -4% (inactive); that for `CC(C)(CNCc1ccc(C(F)(F)F)cc1)c1nc(-c2ccc(Cl)c(O)c2)c(-c2ccncc2)[nH]1`, 42% (inactive).

In a further experiment the target is L-lactate dehydrogenase (Plasmodium falciparum (isolate CDC / Honduras)) (UniProt Q27743). Kind of experiment: PfLDH activity inhibition – cell lysate, 3D7 strain, counter-screen for P. falciparum growth inhibition project (AID 2304).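 Also: 0% = vehicle and 100% = reference inhibitor.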 Particulars: P. falciparum 3D7 crude extract, LDH APAD/NBT absorbance; at 2 µM; active compounds read high.
L-lactate dehydrogenase (Plasmodium falciparum (isolate CDC / Honduras)), sequence (Q27743 whole entry, looked up): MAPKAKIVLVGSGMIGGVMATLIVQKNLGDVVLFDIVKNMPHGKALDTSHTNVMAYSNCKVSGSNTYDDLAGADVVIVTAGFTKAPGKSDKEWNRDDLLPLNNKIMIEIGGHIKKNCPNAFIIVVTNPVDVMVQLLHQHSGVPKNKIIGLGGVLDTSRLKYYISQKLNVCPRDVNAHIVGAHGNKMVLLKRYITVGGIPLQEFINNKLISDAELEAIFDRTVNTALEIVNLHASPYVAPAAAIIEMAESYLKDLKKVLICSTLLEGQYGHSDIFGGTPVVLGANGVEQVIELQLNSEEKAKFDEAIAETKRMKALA
As to `COc1cc2c(cc1C(F)(F)F)N(C(=O)Nc1cc(F)c(F)c(-c3cccnc3)c1)CC2`, the inhibition was 3% (inactive).
As for `CCCn1cc2c(ccc3nc(N)nc(N)c32)n1`, the inhibition is 5% (inactive).
The same measure, in the same setting: the result for `Oc1ccc2[nH]c(-c3cccs3)nc2c1CN1CCC(N2CCCC2)CC1` reads -3% (inactive); that for `CN1Cc2cc(NC(=O)/C=C/c3ccccc3Cl)ccc2C(C)(C)C1`, -3% (inactive); that for `CN(C)CCOc1ccc2[nH]c(-c3cccc(OCc4ccccc4)c3)nc2c1C#N`, -5% (inactive).
For the molecule `O=C(NC1CCN(Cc2ccccc2O)C1)c1cccc(C(F)(F)F)c1` (stereo unspecified), the inhibition is 4% (inactive).
Still for that read-out and setting: the result for `Cc1cc(NN=Cc2ccc(Cl)cc2)c2ccc(F)cc2n1` reads -2% (inactive); that for `O=C(CCCC(=O)Nc1ccc(C2=NCCN2)cc1)Nc1ccc(C2=NCCN2)cc1`, 2% (inactive).
The same measure, in the same setting: the result for `O=C(NC1CCCCN(Cc2ccc3c(c2)OCCO3)C1)c1cc(-c2ccccc2F)cs1` (stereo unspecified) reads 1% (inactive); that for `CC(=O)N1CCC(C(=O)Nc2ccc(-c3cccc(-c4nc5ccc(C(F)(F)F)cc5[nH]4)c3)cc2)CC1`, -9% (inactive); that for `O=[N+]([O-])c1ccccc1C=NNc1c2c(nc3ccccc13)CCCC2`, -3% (inactive).
In the case of `CCNc1cc(C(=O)N[C@@H](Cc2ccccc2)[C@H](O)CNCc2cccc(-n3ccnc3)c2)cc(N2CCCC2=O)c1`, the inhibition was 1% (inactive).
Consider `Cc1cccc2[nH]c(-c3ccc(-c4ccc(CN5CCC(C(N)=O)CC5)cc4)s3)nc12`, for which the inhibition was 8% (inactive).
On the same count and under the same terms, the result for `Cc1cccc2[nH]c(-c3ccc(-c4cccc(C(=O)N5CCCCC5C(C)O)c4)s3)nc12` (stereo unspecified) reads -1% (inactive); that for `COc1ccc2ncc(F)c([C@H](O)CN3CCC(NCc4cc5c(cn4)OCCO5)CC3)c2c1`, 7% (inactive).
Still for that read-out and setting: the result for `C[C@@H]1CN(c2cnn(C/C=C/c3ccc(NC(=O)c4ccc5nonc5c4)cc3)c(=O)c2Cl)C[C@H](C)N1` reads -3% (inactive); that for `Cc1cccc2[nH]c(-c3ccc(-c4cccc(CNCc5cccc(N)c5)c4)cc3)nc12`, -4% (inactive).
The same measure, in the same setting: the result for `CN(C)CC(=O)Nc1ccc(Nc2nccc(NCC(O)c3ccccc3)n2)cc1` (stereo unspecified) reads -4% (inactive).
As for `S=C(NN=Cc1ccccn1)Nc1ccc(Cl)c(Cl)c1`, the inhibition was 5% (inactive).
For `O=C(n1c(-c2cc3ccccc3n2C(=O)C(F)(F)F)cc2ccccc21)C(F)(F)F`, the inhibition was 5% (inactive).
In the case of `N#Cc1ccc(NC(=O)Nc2ccc3c(c2)CCN(C2CCC2)CC3)cc1`, the inhibition is -8% (inactive).
Regarding `c1csc(-c2ccc3c(c2)CC(NCc2c[nH]c4cnccc24)C3)c1` (stereo unspecified), the inhibition is -1% (inactive).
The same measure, in the same setting: the result for `CCOc1ccc(-c2nonc2NC(=O)c2ccc(OC(C)C)cc2)cc1OCC` reads -2% (inactive); that for `O=C(Nc1ccc(Cl)cc1)Nc1ccc2nonc2c1`, -4% (inactive).
As for `CC(=O)c1ccc(NC(=O)C2c3ccccc3C(=O)N(CC(C)C)C2c2cccs2)cc1` (stereo unspecified), the inhibition is -1% (inactive).
For the molecule `CC(C)(C)c1ccc(CN2CCC(CNC(=O)c3cc(-c4cccc(F)c4)cs3)C2)cc1` (stereo unspecified), the inhibition was 3% (inactive).
As for `CCCNC(=O)C1CCN(C(c2ccccc2)c2ccc(Cl)c(Cl)c2)CC1` (stereo unspecified), the inhibition is 1% (inactive).
Same read-out and setting: the result for `Cc1cccc2[nH]c(-c3ccc(-c4ccc(CNCC5CCCO5)cc4)s3)nc12` (stereo unspecified) reads -5% (inactive); that for `CN1CCN(c2cccc(-c3nnc(-c4ccc(OCC(=O)NCc5ccc(C(F)(F)F)cc5)c([N+](=O)[O-])c4)o3)c2)CC1`, -4% (inactive).
Take `COc1ccc(NC(=O)[C@H](CC(C)C)Nc2ccnc(Nc3ccccc3)n2)cc1`: the inhibition is 3% (inactive).
Take `CCCCN(C)CC#Cc1ccc(-c2ccc3[nH]c(C)c(Br)c(=O)c3c2)cn1`: the inhibition is -3% (inactive).
Take `Clc1ccc(-n2cnc3c(Nc4ccc(Oc5ccccc5)cc4)ncnc32)cc1Cl`: the inhibition was 0% (inactive).
Same read-out and setting: the result for `CCCCNc1nc(NCCCC)c2c(C)c(Cc3ccccc3)c(NCCCC)nc2n1` reads -10% (inactive); that for `O=c1cc(NCCCNCc2cc(C(F)(F)F)ccc2F)[nH]c2ccccc12`, -2% (inactive).
On the same count and under the same terms, the result for `COc1ccc(NC(=O)[C@H](Cc2ccccc2)Nc2cc(C)nc(NCCc3ccc(F)cc3)n2)cc1` reads -3% (inactive); that for `O=C(NCCN1CCCC1)c1ccc(-c2ccc(-c3nc4ccc(C(F)(F)F)cc4[nH]3)s2)cc1`, 4% (inactive); that for `COc1ccc2sc(CNCCCNc3cc(=O)c4ccccc4[nH]3)c(Cl)c2c1`, -4% (inactive).
For the molecule `CCc1cn2c3c(cc(C(=O)N[C@@H](Cc4ccccc4)[C@H](O)CNCc4ccccc4)cc13)N(C)S(=O)(=O)CC2`, the inhibition is 1% (inactive).
As for `CS(=O)(=O)N(c1ccc(F)cc1)c1cc(C(=O)N[C@@H](Cc2ccccc2)[C@H](O)CNCc2cccc(C(F)(F)F)c2)cc(N2CCCC2=O)c1`, the inhibition is -1% (inactive).
For the molecule `CC(C)(CNCc1ccc(C(F)(F)F)cc1)c1nc(-c2ccc(Cl)c(O)c2)c(-c2ccncc2)[nH]1`, the inhibition is -1% (inactive).

By inhibition is commonly meant the relative decrease from the control value, in per cent.

Values taken from PubChem BioAssay.
